Only a sample is shown.
aSyn UTR act – Activators via SNCA 5'UTR binding, MLPCN. alpha-synuclein 5'UTR reporter, activators screen. activity score, % (tested at 7.5 µM), hits read low. hit rate 7.1% among 300,000; in the data active = activity score below about -60%
Of the large screens only hits and unclear results are named; the others gave an inactive call.

O=C(Nc1ccc(Cl)cc1)N1CCC(c2ccccc2)C1 (stereo unspecified)	aSyn UTR act -82
Cc1cc(OCc2cn3cccnc3n2)ccc1Cl	aSyn UTR act -127.2
COc1ccc(NC2=C(Cl)C(=O)N(CCc3ccccc3)C2=O)c(OC)c1	aSyn UTR act -177.3
COc1ccc(C2CC(C)(c3ccc(OC)cc3)Nc3ccccc3N2)cc1 (stereo unspecified)	aSyn UTR act -192
CCSc1nc(-c2ccccc2)nc(C(Cl)Cl)n1	none
Clc1ccc(CN=C2Nc3ccccc3CS2)cc1	aSyn UTR act -181.7
O=C(CSc1ncccn1)NCc1cccc(Cl)c1	aSyn UTR act -65.2
COc1ccc(C(=O)Nc2cccc(C(C)=O)c2)cc1OC	aSyn UTR act -71
CC(C)(C)C1C/C(=C/c2ccccn2)C(=O)/C(=C/c2ccccn2)C1 (stereo unspecified)	none
O=C(NNC(=O)c1ccc(O)cc1O)c1ccc(Cl)cc1	aSyn UTR act -72
COc1cccc(COc2ccc3c(C)cc(=O)oc3c2)c1	aSyn UTR act -164.5
COc1ccc(O)c(-c2cc(-c3cccc(Br)c3)n[nH]2)c1	aSyn UTR act -132
O=C(Nc1ccc2c(c1)OCCO2)c1cccc(Cl)c1	aSyn UTR act -225
O=C(/C=C\c1ccccc1[N+](=O)[O-])Nc1ccccc1	aSyn UTR act -194.0
Cc1ccc(NC(=O)c2cc(C)n(-c3cccc(C)c3)c2C)cc1	aSyn UTR act -62
CC(=O)Nc1ccc(-c2csc(NC(=O)C3=COCCO3)n2)cc1	aSyn UTR act -115
Cc1nc2ccc(N)cc2c(=O)n1Cc1ccc(Cl)cc1	aSyn UTR act -74
Cc1ccc(-c2cc3ccccc3nc2N)cc1	aSyn UTR act -93.5
Cc1ccc(COc2ccc(/C=N/O)cc2)cc1	aSyn UTR act -131.0
NS(=O)(=O)c1ccc(N/N=C/c2cn(-c3ccccc3)nc2-c2ccccc2)c([N+](=O)[O-])c1	aSyn UTR act -121
Cc1ccc(NC(=O)N2CCCC2)cc1Cl	aSyn UTR act -73.2
Clc1ccccc1-c1nnc(-c2cccs2)o1	aSyn UTR act -215.4
O=C(/C=C/c1ccc2c(c1)OCCCO2)c1ccccc1O	aSyn UTR act -311
O=C(Nc1ccc(Cl)c(Cl)c1)c1ccc(Cn2cc(Cl)cn2)cc1	aSyn UTR act -120.1
Cc1ccsc1C(=O)OCc1csc(-c2ccccc2)n1	aSyn UTR act -99
CCOCC(=O)Nc1nnc(C2CCCCC2)s1	aSyn UTR act -123.2
C=CCn1c(C)cc(C(=O)CSc2n[nH]c(N)n2)c1C	aSyn UTR act -79
N/C(=N\OC(=O)c1ccco1)c1ccc(Cl)cc1	aSyn UTR act -210.3
CCCN(CCC)CCNC(=O)CCC(=O)Nc1ccc2nc(N3CCOCC3)cc(C)c2c1	aSyn UTR act -90
CC(=O)Nc1cccc(NC(=O)C(=O)Nc2ccc3c(c2)N(C(=O)C2CC2)CCC3)c1	aSyn UTR act -92
O=C(/C=C/c1c(F)cccc1Cl)Nc1ccncc1	aSyn UTR act -328
O=C(N/N=C1\CCc2ccccc21)c1ccccc1Cl	aSyn UTR act -129.2
C/C(=N\Nc1nc2c(s1)CCCC2)c1ccc(Cl)cc1	aSyn UTR act -100
O=C(CSc1nnc(NC(=O)c2ccccc2F)s1)NCc1ccco1	aSyn UTR act -80
Cc1ccc(C(=O)c2cc([N+](=O)[O-])ccc2N2CCCCC2)cc1	none
Cc1cc(C)cc(NS(=O)(=O)c2ccc(-c3cnc(C4CC4)o3)cc2)c1	none
O=C1N=C(N2CCOCC2)S/C1=C/c1cc2c(cc1[N+](=O)[O-])OCO2	aSyn UTR act -67.3
CC(C)(C)c1cc(C(=O)N/N=C/c2ccccc2O)n(-c2ccccc2)n1	none
COc1ccc(CCNC(=O)c2cc3c(=O)n4cccc(C)c4nc3n(CCCN3CCOCC3)c2=N)cc1	aSyn UTR act -67
CCCCOc1ncnc2c1[nH]c1ccccc12	aSyn UTR act -81
C(=N\Nc1nc2ccccc2[nH]1)/c1ccc2ncccc2c1	none
CC1c2cc3c(cc2CCN1C(=O)c1cccc(F)c1)OCCCO3 (stereo unspecified)	aSyn UTR act -69.4
CCCc1nnc(-c2ccc(OC)cc2)o1	aSyn UTR act -67
Cn1nc(-c2ccccc2)cc1NC(=O)C1CCCCC1	aSyn UTR act -70
Cc1ccc(Nc2ncccc2C(=O)O)cc1C	aSyn UTR act -104
O=C(COc1cc(Cl)ccc1Cl)Nc1ccc2c(c1)CCC2	aSyn UTR act -64.4
Cc1ccc(C(=O)Nc2ccc(C(=O)/C=C/c3cccs3)cc2)cc1	aSyn UTR act -200.6
Cc1ccccc1Nc1c(-c2ccccn2)nc2ccccn12	none
O=C(Nc1cccc(Cl)c1)c1ccc2c(c1)OCCO2	aSyn UTR act -123
Cc1cc(C(=O)CSc2nnc(N)s2)c(C)n1C1CC1	aSyn UTR act -88.1
CNc1ccc(/C=C/C(=O)c2ccc3c(c2)OCCO3)cc1[N+](=O)[O-]	aSyn UTR act -64
COc1ccc(-c2nnc(SCC(=O)Nc3ccccc3OC)o2)cc1	aSyn UTR act -145.3
Cc1sc(NC(=O)c2sc3nc4c(C)cccc4cc3c2N)c(C#N)c1C	aSyn UTR act -119
CC(=O)Nc1ccc(Nc2ncnc3c2cnn3-c2cccc(C)c2)cc1	aSyn UTR act -159
